PNC inhibitor: blocks assembly of the perinucleolar compartment. PC3M PTB-GFP, PNC prevalence imaging, 16 h; hits give low values. activity change (PNC), negative = inhibition, % at 10 µM. 140,000 tested, 3.1% active. AID 2417;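 active means readout at or below -70, meaning at least 70% loss of cells showing the perinucleolar compartment, a nuclear body marking cancer cells; inconclusive means readout between -30 and a set limit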;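 further: plate controls were DMSO wells for no effect and camptothecin positive control wells for full effect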
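Read-out is percentage of cells bearing a perinucleolar compartment, from automated 20x imaging of fixed, Hoechst-stained PC3M PTB-GFP cells. Cells were seeded 4 h, then exposed 16 h to compound (23 nl of library stock) in duplicate plates.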
HPGD inh: blocks human HPGD enzyme activity | purified HPGD, NADH fluorescence kinetic, PGE2 substrate | Potency, µM, for inactives: at the highest dose activity change, negative = inhibition, most hits filed as inhibitors | 150,000 tested, 4.3% active | AID 894; further: potency means the concentration at half of the fitted maximal effect
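20 nM HPGD preincubated 15 min at room temperature with compound in 50 mM Tris-HCl pH 8, 0.01% Tween 20. Started with 1 mM NAD+ and 30 uM prostaglandin E2; NADH fluorescence (360/450 nm) read 5 times over 30-s intervals, last minus first.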
ALDH1A1 inh: ALDH1A1 (human) enzyme inhibition; P00352; Potency, µM (titrated, usually from 75.3 µM), for inactives: at the highest dose activity, negative = inhibition, hits mostly inhibitors; 220,000 tested, 7.3% active; Purified ALDH1A1, NADH fluorescence, propionaldehyde substrate;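 further: potency means the concentration at half of the fitted maximal effect; plate controls were no enzyme wells and a reference inhibitor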
Target sequence (P00352 whole entry, looked up): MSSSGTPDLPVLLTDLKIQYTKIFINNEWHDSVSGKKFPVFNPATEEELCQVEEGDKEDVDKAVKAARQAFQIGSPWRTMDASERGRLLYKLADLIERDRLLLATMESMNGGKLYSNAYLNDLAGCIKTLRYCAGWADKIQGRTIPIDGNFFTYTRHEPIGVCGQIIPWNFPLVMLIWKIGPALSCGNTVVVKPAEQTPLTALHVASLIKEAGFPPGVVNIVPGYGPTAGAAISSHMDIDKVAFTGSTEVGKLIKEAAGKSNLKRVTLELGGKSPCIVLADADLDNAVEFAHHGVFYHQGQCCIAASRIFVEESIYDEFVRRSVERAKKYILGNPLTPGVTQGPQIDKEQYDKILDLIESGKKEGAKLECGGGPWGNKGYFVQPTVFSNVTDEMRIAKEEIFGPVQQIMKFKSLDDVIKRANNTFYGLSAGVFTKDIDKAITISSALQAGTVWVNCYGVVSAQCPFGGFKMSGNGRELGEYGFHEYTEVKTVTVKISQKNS
IMPase Li inh: cell-permeable IMPase inhibitors with lithium potentiation; CHO-M1 cells, IP1 TR-FRET (IP-One), carbachol + lithium; Potency, µM (doses to about 59.4 µM), for the others: top-dose activity, negative = IMPase inhibition, usual class: inhibitors; 210,000 tested, 0.35% active; AID 1457; active means well fitted curve in the direction sought with a large enough effect; inconclusive means small, poorly fitted or top-dose-only effect, or another doubt; inactive means no such curve, though single readings can be large; an effect the other way counts as inactive or inconclusive;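 further: IP1 builds up when IMPase is blocked and the TR-FRET signal falls; potency means the concentration at half of the fitted maximal effect; plate controls were basal vehicle for no effect and high inhibitor control for full effect; nearly all actives have a fitted effect of over 50% in size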
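Steps: plate 2000 CHO-M1 cells per well and culture 16–30 h; add compound and lithium; incubate 30 min, 37C; add d2-IP1 tracer and Eu cryptate anti-IP1 antibody in lysis buffer; read after 10 min at room temperature.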
ALOX12 inhib: inhibitors of human 12-lipoxygenase (ALOX12) | purified 12-hLO, xylenol orange hydroperoxide absorbance | Potency, µM (highest dose often 57.1 µM), for inactives: at the highest dose activity change, negative = inhibition, usual class: inhibitors | 150,000 tested, 0.12% active | AID 1452; active means well fitted curve in the direction sought with a large enough effect; inconclusive means small, poorly fitted or top-dose-only effect, or another doubt; inactive means no such curve, though single readings can be large; an effect the other way counts as inactive or inconclusive; further: potency means the concentration at half of the fitted maximal effect; nearly all actives have a fitted effect of over 55% in size
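Xylenol orange chromogenic assay: hydroperoxide from 12hLO oxidises Fe(II), giving red-shifted Fe(III)-XO absorbance. Conditions: 150 nM enzyme, 40 uM arachidonic acid, 25 mM Hepes pH 7.0, 0.01% Triton X-100, 30 min, room temperature.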
IMPase inh: IMPase inhibition in cells; P97697; CHO-M1 cells, IP1 accumulation, HTRF TR-FRET ratio; inhibition (IP1 accumulation), % at 46.1 µM; 120,000 tested, under 10 active; AID 901; active means well fitted curve in the direction sought with a large enough effect in the signal ratio, not every such curve was filed as active; inconclusive means small, poorly fitted or top-dose-only effect, or a change in a side signal; inactive means no such curve, though single readings can be large or run the other way; the % refers to the signal ratio;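 further: cells stimulated with carbachol in lithium chloride buffer; plate controls were DMSO basal wells for no effect and reference inhibitor wells for full effect; higher means more IMPase inhibition seen as more IP1 and lower FRET ratio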
Target sequence (P97697 whole entry, looked up): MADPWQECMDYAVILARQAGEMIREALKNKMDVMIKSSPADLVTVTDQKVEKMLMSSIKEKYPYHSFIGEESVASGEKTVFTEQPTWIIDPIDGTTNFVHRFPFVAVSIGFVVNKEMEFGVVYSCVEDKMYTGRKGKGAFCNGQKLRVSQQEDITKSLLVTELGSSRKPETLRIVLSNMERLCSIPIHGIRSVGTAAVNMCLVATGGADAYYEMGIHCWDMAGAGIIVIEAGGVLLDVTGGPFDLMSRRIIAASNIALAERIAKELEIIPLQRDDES
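Seeded CHO-M1 cells were dosed with compound at up to 46 uM, stimulated with carbachol for 30 min, then lysed in IP-One detection reagents. Higher IP1 lowers the TR-FRET signal.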
* = called active by the depositor; ? = inconclusive; · = no result given; ! = repeats disagree; [ ] = dose if it differs, or a comment. The list is not random: actives were taken first. Their share in the collection is about 11%. Unless noted, the call rests on the fitted dose curve; in most records, active means well fitted inhibition curve with a large enough effect (not every such curve was filed as active); inconclusive means small, poorly fitted or top-dose-only effect, or another doubt; inactive means no such curve, though single readings can be large or run the other way. Unless noted, on the % scale 0 is the no-effect control and ±100 the full control effect.

SMILES	PNC inhibitor	HPGD inh	ALDH1A1 inh	IMPase Li inh	ALOX12 inhib	IMPase inh
COc1ncnc2c1NC1=C(S2)C(=NCCC(=O)O)CC(C)(C)C1	-14	·	5µM*	·	-28%	4
Cc1cc(NC(=O)CCC(=O)N(c2ccccc2)C(C(=O)NC2CCCC2)c2ccccc2)no1 (stereo unspecified)	-22	-6%	25µM*	3%	3%	0[0.369 µM]
O=C(COc1ccccc1)Nc1ccc2c(c1)C(=O)N(CC1CCCO1)C2=O (stereo unspecified)	·	·	?	-4%	·	·
O=C(Nc1nc2ccccc2[nH]1)c1ccc(Br)o1	·	·	3%	1%	·	·
COc1ccc(N2CCN(C(=O)C3CC(O)CN3S(=O)(=O)c3ccc([N+](=O)[O-])cc3)CC2)cc1 (stereo unspecified)	36	-2%	11%	2%	1%	·
O=C(CSc1nnc(-c2ccncc2)n1Cc1ccco1)N1c2ccccc2Sc2ccc(Cl)cc21	-100*	-18%	-1%	20%	2%	-7
Oc1ccc(/C(Cc2ccccn2)=N\Nc2ccccc2)c(O)c1	·	·	18µM*	15%	·	·
COc1ccc(S(=O)(=O)N(CCc2ccccc2)CC(=O)Nc2cc(C)cc(C)c2)cc1OC	·	·	·	·	·	1
COc1cc(Cl)c(C)cc1NC(=O)c1ccc(NS(=O)(=O)c2ccc(F)c(F)c2)cc1	·	·	?	5.6µM*	·	·
CCCCN(c1ccccc1)c1ncnc2nc[nH]c12	18	-11%	11µM*	23%	2%	-4
COCCOC(=O)c1ccccc1C(=O)OCCOC	·	-6%	-59%	-9%	4%	·
CCN(Cc1ccccc1)c1ccc(/C=N/NC(=O)c2cccc(S(=O)(=O)N3CCOCC3)c2)cc1	?	?	?	-1%	0%	·
CC(C)(C)Cc1nnc(NC(=O)CN2C(=O)c3ccccc3C2=O)s1	·	·	22µM*	16%	·	·
CC(=O)Oc1oc(-c2ccccc2)nc1C=Nc1ccccc1	0	16µM*	18µM*	7%[38.3 µM]	0%	3
COc1ccc(NC(=O)N2CC[C@@]3(CCCN(C(=O)c4ccncc4)C3)C2)cc1	·	-9%	-5%	7%	2%	·
O=c1c2c(n3cnnc3n1-c1ccccc1)-c1ccccc1CC21CCCCC1	-13	-17%	20µM*	-19%[38.3 µM]	-3%	-13
C/C=C/C1=Cc2ccccc2C(C(C(=O)OC)C(=O)OC)N1C(=O)OC (stereo unspecified)	·	-2%	3%	2%	·	·
CCNC(=S)Nc1ccc(OCC)cc1	-86*	0%	4%	-2%	-1%	·
Cc1ccc2c(CN3CCN(CCO)CC3)cc(=O)oc2c1C	3	-11%	-13%	18%[38.3 µM]	9%	-2
N=C(N)SCCc1ccc(CCSC(=N)N)cc1	·	-24%	-5%	3%	-2%	1
CCCCCCC1=Cc2cc(OC)c(OC)cc2C(C(C(C)=O)C(=O)OCC)O1 (stereo unspecified)	·	·	5%[13.5 µM]	·	·	·
Cn1c(C[C@@H](O)c2nc3ccccc3n2C)nc2ccccc21	·	-16%	13%[13.5 µM]	1%	0%[11.4 µM]	·
Cc1ccc(S(=O)(=O)N2CCc3nc(-c4ccccc4)c4c(c3C2)CO[C@@H](C)C4)cc1	·	-7%	24%[13.5 µM]	6%	2%[11.4 µM]	·
CCn1c(SCC(=O)NC2CCS(=O)(=O)C2)nnc1-c1ccccc1 (stereo unspecified)	·	·	2%	4%	·	·
N#C/C(=C/c1ccc([N+](=O)[O-])cc1)C(N)=O	·	·	?	-1%	·	·
SMILES	PNC inhibitor	HPGD inh	ALDH1A1 inh	IMPase Li inh	ALOX12 inhib	IMPase inh
COc1ccccc1C1CC(=O)Oc2cc3c(cc21)OCO3 (stereo unspecified)	·	-18%	?	-1%	-20%[0.00818 µM]	·
O=C(c1cnccn1)N1CCC2(CC1)CCN(c1ccncc1)CC2	·	2%	10%	8%	4%	·
Clc1ccccc1C(Nc1cnccn1)Nc1cnccn1	·	?	-12%[13.5 µM]	6%	-2%[11.4 µM]	·
O=C(CCSCc1ccc(Cl)cc1)NC1CCCC1	9	18µM*	-1%	3%	-3%	23
COc1cc(/C=C2\C(=O)N(c3ccccc3)N=C2C)ccc1Oc1ccc([N+](=O)[O-])cc1[N+](=O)[O-]	5	13µM*	?	-7%	-10%	·
Cc1ccccc1NC(=O)c1c(NC(=O)c2ccccc2)sc2c1CCC2	·	·	·	·	·	-6
CCc1ccc2c(c1)C(=O)C(=O)N2CC(=O)Nc1ccc(NC(=O)c2ccccn2)cc1	·	·	0.22µM*	1%	·	·
COC(=O)[C@@]1(Cc2ccc(OC)cc2)[C@H]2c3cc(C(=O)N(C)C)n(Cc4nc5ccccc5[nH]4)c3C[C@H]2CN1C(=O)c1ccccc1	·	-25%	?	-6%	-27%	·
N#CCCn1cc(/C=N/NC(=O)c2ccncc2)c(-c2ccccc2)n1	-84*	-15%	-10%	8%	-2%	4
CC1CCCC(C)N1C(=O)CSCc1ccc(Cl)cc1 (stereo unspecified)	3	-16%	22µM*	21%[38.3 µM]	-5%	-4
COc1cccc(NC(=O)CN2CCSc3ccccc32)c1	·	·	19µM*	-4%	·	·
Cc1ccc(OCc2nnc(NC(=O)c3ccco3)s2)c(C)c1	-107*	-17%	-1%	-2%[38.3 µM]	-2%	15
COc1cc(/C=C/C(=O)c2cccs2)cc(OC)c1OC	·	28µM*	10µM*	-19%	-2%	-4
CCOC(=O)c1[nH]c2c(c1C)C(=O)CC(c1ccco1)C2 (stereo unspecified)	-108*	-19%	?	19%[38.3 µM]	-11%	2
COC(=O)[C@@H]1C[C@@]2(O)[C@H](O)[C@H](O)[C@H](O)C[C@H]2N1Cc1ccc(N2CCOCC2)cc1	·	-21%	?	-5%	4%	·
Cc1occc1-c1nnc(SCC(=O)Nc2ccccc2)n1CCc1ccccc1	?	-2%	4%	2%[38.3 µM]	-10%	0
CCCCNS(=O)(=O)c1ccc2nc(SCC(=O)c3ccccc3OC)[nH]c2c1	-6	28µM*	?	7%[38.3 µM]	-4%	2
Cc1ccccc1NC(=O)CC1SC(=O)N(c2ccccc2)C1=O (stereo unspecified)	4	?	16µM*	23%[38.3 µM]	-8%	-5
CCOC(=O)N1CCN(C(=O)COc2ccc(Cl)cc2)CC1	?	6%	3%	20%[38.3 µM]	6%	-12
CCOC(=O)Nc1sc(C)c(C)c1C(N)=O	?	-4%	3%	4%	-1%	-4
Oc1ccccc1C(=S)N1CCN(c2cccc(Cl)c2)CC1	·	·	10µM*	9%	·	·
COc1cc(NC(=O)COC(=O)Cc2ccc(-c3ccccc3)cc2)cc(OC)c1	-102*	-22%	?	-1%	-3%	·
COC(=O)c1ccc(C2C(C#N)=C(N)Oc3cc(C)n(C)c(=O)c32)cc1 (stereo unspecified)	38	-12%	25µM*	-7%[38.3 µM]	-6%	5
CCc1ccccc1NC(=O)Cn1c(=O)n(CC(=O)NCCc2ccccc2)c(=O)c2ccccc21	·	·	·	·	·	5
CCc1c(C)nc(SCC(=O)Nc2ccc(Br)cc2)[nH]c1=O	-4	14µM*	4%	-8%[38.3 µM]	-5%	-7

Source: PubChem BioAssay (National Center for Advancing Translational Sciences (NCATS))
